Data: the supplement of paper PMC10849652
Of roughly 8,800 targets only a part is listed; those with a hit were picked by preference. About 0.5% of all pairs of compound and target were hits.

How the values were obtained:
Experiment in all cases: log2 fold change, soluble protein after heating vs DMSO (PISA); higher = thermal stabilisation; K562 lysate, 10 uM; active = over 0.2 and 3.5 SD of the protein, either way, in both replicates (recomputed)
vemurafenib = compound: CCCS(=O)(=O)Nc1ccc(F)c(C(=O)c2c[nH]c3ncc(-c4ccc(Cl)cc4)cc23)c1F [vemurafenib]
Summary of the method: (§1)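 Values give the log-two fold change in thermal stability against solvent controls, from duplicates. Crude K562 extract at 1 mg/mL protein, made by dounce homogenisation in PBS pH 7.4 with 1 mM MgCl2, was treated with 10 μM compound for 30 min. After 3 min heating across 48°C-58°C, aliquots were pooled, adjusted to 0.5% NP-40 at 4°C and centrifuged at 21,000xg for 90 min. The supernatant was measured by TMTpro 16plex LC-MS/MS with channel sums equalised.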

[1] = compound: CCCS(=O)(=O)Nc1ccc(F)c(C(=O)c2c[nH]c3ncc(Cl)cc23)c1F
Summary of the method: as §1

barasertib = compound: CCN(CCCOc1ccc2c(Nc3cc(CC(=O)Nc4cccc(F)c4)[nH]n3)ncnc2c1)CCOP(=O)(O)O [barasertib]
Summary of the method: as §1

volasertib = compound: CC[C@@H]1C(=O)N(C)c2cnc(Nc3ccc(C(=O)N[C@H]4CC[C@H](N5CCN(CC6CC6)CC5)CC4)cc3OC)nc2N1C(C)C [volasertib]
Summary of the method: as §1

[2] = compound: CCn1c(C(=O)N(C2CC2)C2CC2)cc2c3c(ncn3C)c(Nc3cc(C)n(C)n3)nc21
Summary of the method: as §1

[3] = compound: CCn1cc(-c2ccnc3[nH]c(-c4cccc(CN(C)C)c4)cc23)c(-c2ccc(NC(=O)N(C)C)cc2)n1
Summary of the method: as §1

[4] = compound: CN1CCC(CNc2ccc3ncc(-c4cccc(OC(F)(F)F)c4)n3n2)CC1
Summary of the method: as §1

saracatinib = compound: CN1CCN(CCOc2cc(OC3CCOCC3)c3c(Nc4c(Cl)ccc5c4OCO5)ncnc3c2)CC1 [saracatinib]
Summary of the method: as §1

sotrastaurin = compound: CN1CCN(c2nc(C3=C(c4c[nH]c5ccccc45)C(=O)NC3=O)c3ccccc3n2)CC1 [sotrastaurin]
Summary of the method: as §1

alvocidib = compound: CN1CC[C@H](c2c(O)cc(O)c3c(=O)cc(-c4ccccc4Cl)oc23)[C@H](O)C1 [alvocidib]
Summary of the method: as §1

Tubastatin A = compound: CN1CCc2c(c3ccccc3n2Cc2ccc(C(=O)NO)cc2)C1 [Tubastatin A]
Summary of the method: as §1

[5] = compound: CNC(=O)C1=CC=CC=C1NC2=NC(=NC=C2Cl)NC3=C(C=C(C=C3)N4CCOCC4)OC
Summary of the method: as §1

defactinib = compound: CNC(=O)c1ccc(Nc2ncc(C(F)(F)F)c(NCc3nccnc3N(C)S(C)(=O)=O)n2)cc1 [defactinib]
Summary of the method: as §1

[6] = compound: CNc1nc(-c2ccc3c(N)n[nH]c3c2)cc(N2C[C@@H](C(=O)NC3CCCCC3)CC[C@H]2C)n1
Summary of the method: as §1

[7] = compound: COc1cc2nc(-c3cc(F)ccc3O)nc(N[C@@H]3CNC[C@H]3C(C)(C)O)c2cc1OC
Summary of the method: as §1

alisertib = compound: COc1cc(Nc2ncc3c(n2)-c2ccc(Cl)cc2C(c2c(F)cccc2OC)=NC3)ccc1C(=O)O [alisertib]
Summary of the method: as §1

gefitinib = compound: COc1cc2ncnc(Nc3ccc(F)c(Cl)c3)c2cc1OCCCN1CCOCC1 [gefitinib]
Summary of the method: as §1

[8] = compound: CC[C@@H]1C(=O)N(C)c2cnc(Nc3ccc(C(=O)NC4CCN(C)CC4)cc3OC)nc2N1C1CCCC1
Summary of the method: as §1

encorafenib = compound: COC(=O)N[C@@H](C)CNc1nccc(-c2cn(C(C)C)nc2-c2cc(Cl)cc(NS(C)(=O)=O)c2F)n1 [encorafenib]
Summary of the method: as §1

[9] = compound: COC(=O)[C@H](CCSC)NC(=O)C1=C(C=C(C=C1)NC[C@H](CS)N)C2=CC=CC=C2
Summary of the method: as §1

Measured: log2 fold change

ARL13B (UniProt Q3SXY8)
inactive: vemurafenib -0.075 | [1] -0.039 | barasertib -0.041 | volasertib 0.065 | [2] -0.043 | [3] 0.325 | [4] -0.246 | saracatinib 0.007 | sotrastaurin 0.117 | alvocidib 0.182 | Tubastatin A 0.018 | [5] 0.165 | defactinib -0.025 | [6] -0.102 | [7] 0

ACAT1, A0A5F9ZHJ0
inactive: [2] -0.131 | [3] -0.006 | [4] 0.081 | alvocidib -0.023 | Tubastatin A 0.081 | alisertib -0.035 | gefitinib -0.056

ADK, A0A5F9ZH76
inactive: [1] -0.174 | barasertib -0.019 | volasertib 0.167 | alisertib 0.008 | [7] -0.063 | gefitinib 0.072

ANKRD44 isoform 2 (UniProt Q8N8A2)
active: [3] -1.9
inactive: vemurafenib 0.056 | [1] 0.019 | barasertib 0.058 | [8] -0.308 | volasertib 0.054 | [4] 0.616 | alvocidib -0.688 | [5] 0.075 | defactinib -0.129 | encorafenib -0.048 | [9] 0.103 | alisertib 0.2 | [7] 0.119 | gefitinib 0.169

ALKBH1 (UniProt Q13686)
inactive: vemurafenib 0.069 | [8] -0.05 | [2] -0.043 | [3] 0.015 | [4] -0.072 | saracatinib -0.037 | alvocidib 0.003 | Tubastatin A -0.018 | [5] -0.113 | defactinib -0.008 | [6] 0.027 | encorafenib -0.016 | [9] 0.073 | alisertib -0.044 | gefitinib -0.07

ANP32E isoform 3 (UniProt Q9BTT0)
Chain of UniProt Q9BTT0 (Q9BTT0 whole entry, looked up): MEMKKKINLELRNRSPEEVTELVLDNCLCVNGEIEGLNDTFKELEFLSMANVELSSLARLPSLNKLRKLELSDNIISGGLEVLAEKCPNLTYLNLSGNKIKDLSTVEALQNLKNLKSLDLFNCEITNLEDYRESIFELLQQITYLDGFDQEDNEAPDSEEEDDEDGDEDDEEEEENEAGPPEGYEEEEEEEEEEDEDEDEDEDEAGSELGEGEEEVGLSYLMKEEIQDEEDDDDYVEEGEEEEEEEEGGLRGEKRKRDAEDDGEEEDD
inactive: vemurafenib 0.034 | barasertib -0.086 | [8] -0.026 | [4] 0.468 | alvocidib -0.27 | defactinib -0.141 | encorafenib 0.036 | [9] -0.015
active: [3] -0.724

ANKRD30B (UniProt Q9BXX2)
inactive: vemurafenib 0.136 | [1] 0.024 | barasertib 0.047 | [8] 0.012 | volasertib 0.003 | [2] -0.055 | [4] 0.281 | saracatinib 0.04 | alvocidib -0.307 | Tubastatin A 0.007 | [5] -0.01 | defactinib -0.155 | [6] 0.284 | encorafenib -0.113 | [9] 0.164 | alisertib -0.002 | [7] -0.067 | gefitinib -0.036
active: [3] -0.755

AGPAT2 (UniProt O15120)
inactive: [8] 0.108 | [2] 0.002 | [3] -0.034 | [4] 0.023 | sotrastaurin 0 | alvocidib -0.008 | Tubastatin A 0.01 | [5] 0.091 | defactinib -0.104 | encorafenib 0.054 | [9] -0.043 | alisertib 0.009 | gefitinib 0.052
active: vemurafenib 0.33

ANXA2 (UniProt H0YL33)
inactive: [1] 0.012 | barasertib 0.37 | volasertib 0.136 | [2] 0.012 | [4] -0.416 | saracatinib 0.088 | sotrastaurin 0.214 | alvocidib 0.315 | Tubastatin A 0.109 | [5] -0.177 | [6] 0.222 | alisertib 0.001 | [7] 0.005 | gefitinib 0.097
active: [3] 0.643

ALG3 (UniProt Q92685)
Chain of UniProt Q92685 (Q92685 whole entry, looked up): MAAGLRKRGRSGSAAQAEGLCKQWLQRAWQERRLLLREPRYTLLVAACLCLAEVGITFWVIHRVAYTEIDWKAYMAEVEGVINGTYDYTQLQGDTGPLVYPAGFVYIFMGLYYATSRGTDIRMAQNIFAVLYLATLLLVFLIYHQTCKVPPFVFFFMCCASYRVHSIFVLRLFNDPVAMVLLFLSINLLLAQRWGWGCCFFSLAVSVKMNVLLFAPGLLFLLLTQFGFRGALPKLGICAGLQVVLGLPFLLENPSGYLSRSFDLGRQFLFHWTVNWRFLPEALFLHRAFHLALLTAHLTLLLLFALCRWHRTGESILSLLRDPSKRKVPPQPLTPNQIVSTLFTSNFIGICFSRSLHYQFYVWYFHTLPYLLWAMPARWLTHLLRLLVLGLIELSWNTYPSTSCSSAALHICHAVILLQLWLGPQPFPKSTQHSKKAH
inactive: vemurafenib 0.084 | [1] -0.011 | barasertib 0.031 | [8] 0.012 | volasertib 0.01 | [2] 0.032 | [3] -0.371 | [4] 0.06 | saracatinib 0.068 | sotrastaurin 0.029 | alvocidib -0.04 | Tubastatin A -0.009 | [5] -0.436 | defactinib 0.165 | [6] -0.043 | encorafenib -0.061 | [9] 0.171 | [7] -0.033

ALG13 isoform 2 (UniProt Q9NP73)
inactive: [3] 0.016 | [4] -0.098 | alvocidib 0.003 | alisertib -0.281 | gefitinib -0.095

ACYP2 (UniProt P14621)
Chain of UniProt P14621 (P14621 whole entry, looked up): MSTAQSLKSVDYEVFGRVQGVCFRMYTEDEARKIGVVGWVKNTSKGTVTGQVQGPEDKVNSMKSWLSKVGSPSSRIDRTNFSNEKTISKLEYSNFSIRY
active: defactinib 0.329
inactive: vemurafenib -0.245 | [1] -0.023 | barasertib 0.04 | volasertib 0.011 | [2] -0.007 | [3] 0.189 | [4] -0.036 | sotrastaurin -0.019 | alvocidib 0.084 | Tubastatin A -0.021 | [5] 0.007 | alisertib -0.096 | [7] -0.009 | gefitinib -0.02

AMDHD2 (UniProt Q9Y303)
Chain of UniProt Q9Y303 (Q9Y303 whole entry, looked up): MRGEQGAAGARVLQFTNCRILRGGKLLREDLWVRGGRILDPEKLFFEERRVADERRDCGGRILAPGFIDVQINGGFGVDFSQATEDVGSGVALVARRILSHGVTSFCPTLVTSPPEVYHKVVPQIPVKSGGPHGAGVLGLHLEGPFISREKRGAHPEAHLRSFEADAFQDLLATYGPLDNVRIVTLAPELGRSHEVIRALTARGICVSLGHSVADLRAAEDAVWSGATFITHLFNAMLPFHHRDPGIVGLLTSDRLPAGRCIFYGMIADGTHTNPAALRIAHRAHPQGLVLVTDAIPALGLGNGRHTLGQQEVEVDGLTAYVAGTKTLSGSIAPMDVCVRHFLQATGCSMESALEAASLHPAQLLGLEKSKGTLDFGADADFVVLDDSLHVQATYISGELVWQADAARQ
inactive: vemurafenib -0.128 | [3] -0.116 | [4] 0.052 | sotrastaurin 0.047 | alvocidib 0.012 | defactinib -0.059

AP3D1 isoform 2 (UniProt O14617)
inactive: vemurafenib 0.002 | [1] -0.085 | volasertib -0.012 | [3] -0.231 | [4] 0.058 | alvocidib 0.25 | [5] -0.06 | defactinib 0.078 | alisertib 0.093 | [7] 0.087 | gefitinib 0.111

ARHGEF2 (UniProt V9GYF0)
inactive: vemurafenib -0.013 | [1] 0.05 | [8] 0.022 | volasertib -0.022 | [2] 0.11 | saracatinib -0.114 | Tubastatin A -0.07 | defactinib -0.211 | [6] 0.082 | encorafenib -0.035 | [9] 0.014 | alisertib -0.083 | [7] 0.112 | gefitinib 0.229

AP5B1 (UniProt Q2VPB7)
inactive: [1] 0.062 | barasertib 0.035 | [8] 0.066 | volasertib 0.011 | [2] 0.001 | [3] 0.002 | [4] 0.045 | saracatinib -0.014 | sotrastaurin -0.062 | alvocidib -0.091 | Tubastatin A -0.149 | [5] 0.099 | [6] -0.092 | encorafenib -0.017 | [9] -0.011 | alisertib -0.008 | [7] -0.059 | gefitinib 0.05

AGGF1 (UniProt Q8N302)
active: [3] -0.43 | defactinib -0.365
inactive: vemurafenib 0.112 | [1] -0.043 | barasertib 0.115 | [8] 0.084 | volasertib -0.06 | [2] 0.001 | [4] 0.175 | sotrastaurin 0.025 | alvocidib -0.114 | Tubastatin A -0.058 | [5] 0.023 | encorafenib 0.126 | [9] 0.008 | alisertib -0.015 | [7] 0.145 | gefitinib -0.008

ANKRD10 (UniProt Q9NXR5)
Chain of UniProt Q9NXR5 (Q9NXR5 whole entry, looked up): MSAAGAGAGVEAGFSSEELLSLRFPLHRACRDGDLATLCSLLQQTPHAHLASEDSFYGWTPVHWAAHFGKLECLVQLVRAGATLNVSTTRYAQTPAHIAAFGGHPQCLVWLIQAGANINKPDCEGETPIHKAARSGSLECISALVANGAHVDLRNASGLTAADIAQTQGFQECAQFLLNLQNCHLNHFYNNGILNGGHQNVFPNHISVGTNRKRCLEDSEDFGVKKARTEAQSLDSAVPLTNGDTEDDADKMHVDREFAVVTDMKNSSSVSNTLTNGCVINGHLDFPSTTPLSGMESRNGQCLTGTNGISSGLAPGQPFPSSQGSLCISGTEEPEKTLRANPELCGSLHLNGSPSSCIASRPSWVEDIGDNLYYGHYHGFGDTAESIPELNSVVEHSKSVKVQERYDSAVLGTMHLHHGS
inactive: vemurafenib 0.056 | [1] -0.035 | barasertib 0.137 | volasertib 0.1 | [2] 0.115 | [3] -0.19 | [4] -0.022 | saracatinib 0.017 | sotrastaurin 0.01 | alvocidib 0.003 | Tubastatin A -0.037 | [5] 0.018 | defactinib 0.012 | [6] -0.016 | alisertib -0.018 | [7] 0.035 | gefitinib -0.047

ACLY isoform 2 (UniProt P53396)
Chain of UniProt P53396 (P53396 whole entry, looked up): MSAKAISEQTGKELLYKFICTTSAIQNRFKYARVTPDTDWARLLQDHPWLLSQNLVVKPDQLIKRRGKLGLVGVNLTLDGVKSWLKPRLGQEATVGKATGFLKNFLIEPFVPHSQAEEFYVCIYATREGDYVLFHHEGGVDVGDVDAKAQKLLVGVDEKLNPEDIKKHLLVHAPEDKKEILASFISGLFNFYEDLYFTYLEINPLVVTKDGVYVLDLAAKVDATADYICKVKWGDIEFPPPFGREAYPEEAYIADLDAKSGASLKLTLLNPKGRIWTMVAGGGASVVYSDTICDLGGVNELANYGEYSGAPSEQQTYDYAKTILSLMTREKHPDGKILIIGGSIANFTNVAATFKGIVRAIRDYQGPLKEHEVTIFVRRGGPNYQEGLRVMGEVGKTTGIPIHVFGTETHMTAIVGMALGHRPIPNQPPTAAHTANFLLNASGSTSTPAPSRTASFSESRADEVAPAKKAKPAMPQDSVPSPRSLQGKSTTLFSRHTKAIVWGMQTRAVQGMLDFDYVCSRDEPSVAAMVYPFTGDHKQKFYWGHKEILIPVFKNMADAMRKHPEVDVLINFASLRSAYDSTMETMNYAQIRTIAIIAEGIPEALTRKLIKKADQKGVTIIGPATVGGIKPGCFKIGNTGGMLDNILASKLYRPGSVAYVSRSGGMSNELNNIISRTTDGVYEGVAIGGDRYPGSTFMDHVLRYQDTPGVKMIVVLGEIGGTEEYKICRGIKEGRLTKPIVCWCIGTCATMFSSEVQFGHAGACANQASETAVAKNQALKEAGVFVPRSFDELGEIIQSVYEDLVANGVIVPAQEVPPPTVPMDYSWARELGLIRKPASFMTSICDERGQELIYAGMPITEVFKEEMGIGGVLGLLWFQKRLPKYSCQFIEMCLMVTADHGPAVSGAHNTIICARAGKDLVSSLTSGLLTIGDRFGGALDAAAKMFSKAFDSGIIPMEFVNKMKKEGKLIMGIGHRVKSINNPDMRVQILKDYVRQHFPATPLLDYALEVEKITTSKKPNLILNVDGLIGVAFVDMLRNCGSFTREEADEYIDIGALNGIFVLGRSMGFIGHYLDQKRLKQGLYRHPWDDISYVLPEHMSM
active: [3] -0.485
inactive: vemurafenib 0.035 | [1] 0 | barasertib -0.088 | [8] 0.045 | volasertib -0.033 | [2] -0.187 | [4] 0.43 | sotrastaurin 0.02 | alvocidib -0.147 | Tubastatin A 0.017 | defactinib 0.007 | encorafenib 0.072 | [9] 0.009 | alisertib -0.089 | [7] 0.071 | gefitinib -0.407

ADAM17 (UniProt P78536)
Chain of UniProt P78536 (P78536 whole entry, looked up): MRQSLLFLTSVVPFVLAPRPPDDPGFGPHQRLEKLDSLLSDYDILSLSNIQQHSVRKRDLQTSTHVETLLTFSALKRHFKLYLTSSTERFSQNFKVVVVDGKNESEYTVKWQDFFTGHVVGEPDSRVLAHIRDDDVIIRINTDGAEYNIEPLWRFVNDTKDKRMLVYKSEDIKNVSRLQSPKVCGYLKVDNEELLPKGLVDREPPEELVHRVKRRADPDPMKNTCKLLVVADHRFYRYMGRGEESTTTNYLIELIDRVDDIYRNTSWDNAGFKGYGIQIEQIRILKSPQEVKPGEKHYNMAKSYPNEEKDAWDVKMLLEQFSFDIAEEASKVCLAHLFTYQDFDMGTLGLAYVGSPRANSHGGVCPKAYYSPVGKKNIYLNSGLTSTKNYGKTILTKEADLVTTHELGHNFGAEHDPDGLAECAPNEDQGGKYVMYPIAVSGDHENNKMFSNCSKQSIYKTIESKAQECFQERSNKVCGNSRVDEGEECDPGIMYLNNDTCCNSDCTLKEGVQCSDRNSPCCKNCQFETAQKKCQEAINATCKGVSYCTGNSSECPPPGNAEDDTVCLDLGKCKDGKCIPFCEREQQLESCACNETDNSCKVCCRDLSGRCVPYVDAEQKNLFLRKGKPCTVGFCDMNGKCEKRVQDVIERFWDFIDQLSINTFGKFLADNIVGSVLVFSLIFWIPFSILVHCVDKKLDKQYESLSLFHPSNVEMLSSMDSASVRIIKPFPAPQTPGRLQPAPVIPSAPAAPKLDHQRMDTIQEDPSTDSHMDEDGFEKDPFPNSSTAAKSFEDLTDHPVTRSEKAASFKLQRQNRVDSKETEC
inactive: vemurafenib 0.071 | barasertib -0.184 | [8] -0.151 | [2] -0.027 | [3] 0.065 | [4] 0.001 | saracatinib -0.011 | sotrastaurin 0.002 | alvocidib -0.066 | Tubastatin A 0.063 | [5] 0.011 | defactinib 0.005 | [6] 0.04 | encorafenib 0.09 | [9] 0.109 | alisertib -0.048 | gefitinib 0.031

ARMCX5 (UniProt Q6P1M9)
Chain of UniProt Q6P1M9 (Q6P1M9 whole entry, looked up): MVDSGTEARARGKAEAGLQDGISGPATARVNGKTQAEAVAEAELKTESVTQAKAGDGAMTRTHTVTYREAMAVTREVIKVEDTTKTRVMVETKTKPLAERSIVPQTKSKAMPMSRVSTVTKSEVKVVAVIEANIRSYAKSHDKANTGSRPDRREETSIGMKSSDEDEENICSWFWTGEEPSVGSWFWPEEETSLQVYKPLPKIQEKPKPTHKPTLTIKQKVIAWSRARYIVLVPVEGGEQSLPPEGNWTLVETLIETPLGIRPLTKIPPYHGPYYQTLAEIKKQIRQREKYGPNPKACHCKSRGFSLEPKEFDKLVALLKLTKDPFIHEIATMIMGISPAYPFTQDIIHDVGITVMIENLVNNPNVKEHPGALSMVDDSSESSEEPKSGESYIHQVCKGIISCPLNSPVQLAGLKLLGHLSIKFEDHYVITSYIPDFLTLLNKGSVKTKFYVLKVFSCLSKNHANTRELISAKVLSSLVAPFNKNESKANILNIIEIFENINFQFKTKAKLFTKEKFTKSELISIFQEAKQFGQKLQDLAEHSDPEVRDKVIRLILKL
inactive: vemurafenib 0 | [1] 0.032 | barasertib 0.007 | [8] -0.034 | volasertib -0.012 | [2] -0.027 | [3] -0.099 | [4] -0.03 | saracatinib 0.043 | alvocidib 0.029 | Tubastatin A -0.105 | [5] 0.067 | defactinib 0.014 | [6] -0.012 | encorafenib 0.045 | [9] 0.023 | alisertib -0.003 | [7] 0.035 | gefitinib 0.035

ALDH18A1 isoform 2 (UniProt P54886)
Chain of UniProt P54886 (P54886 whole entry, looked up): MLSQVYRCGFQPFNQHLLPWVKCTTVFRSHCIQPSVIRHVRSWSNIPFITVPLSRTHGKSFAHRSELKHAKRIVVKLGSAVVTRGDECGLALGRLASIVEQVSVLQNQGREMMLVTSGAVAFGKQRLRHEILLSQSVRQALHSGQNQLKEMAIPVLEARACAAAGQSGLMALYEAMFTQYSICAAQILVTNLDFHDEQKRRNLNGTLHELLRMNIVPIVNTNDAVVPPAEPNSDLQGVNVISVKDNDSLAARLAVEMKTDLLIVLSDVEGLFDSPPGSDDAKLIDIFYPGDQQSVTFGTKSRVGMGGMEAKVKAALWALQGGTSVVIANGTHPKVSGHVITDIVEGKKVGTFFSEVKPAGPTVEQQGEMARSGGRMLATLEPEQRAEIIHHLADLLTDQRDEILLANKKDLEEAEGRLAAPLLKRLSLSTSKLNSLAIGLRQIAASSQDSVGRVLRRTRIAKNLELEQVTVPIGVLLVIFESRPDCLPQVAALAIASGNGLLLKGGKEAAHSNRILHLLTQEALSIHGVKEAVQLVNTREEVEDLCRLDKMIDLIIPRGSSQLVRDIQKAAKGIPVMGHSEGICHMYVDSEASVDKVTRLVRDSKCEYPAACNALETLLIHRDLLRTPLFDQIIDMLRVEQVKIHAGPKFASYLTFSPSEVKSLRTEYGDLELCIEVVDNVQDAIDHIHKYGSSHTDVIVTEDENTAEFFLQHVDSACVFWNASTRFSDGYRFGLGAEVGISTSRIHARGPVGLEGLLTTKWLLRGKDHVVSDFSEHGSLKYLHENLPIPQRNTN
inactive: vemurafenib 0.308 | [2] 0.043 | saracatinib 0.13 | sotrastaurin 0.121 | Tubastatin A -0.06 | defactinib 0.016 | [6] -0.139

ACVR1 (UniProt Q04771)
inactive: barasertib -0.115 | [3] -0.244 | alvocidib 0.086 | [6] -0.056 | alisertib 0.069 | gefitinib 0.158
active: [4] 0.815
